Among all 2,400 compounds or so, about 1,400 (58%) were called active.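 How the source made its calls: active means inhibition of 30% or more at any tested dose; inconclusive means primary hits over the limit that were never retested; inactive means the rest.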 The set was probably picked from earlier hits. The list shows a part of the results.
Assay: coupled detection enzyme interference, dose response, artefact control for MgcRacGAP inhibitor project, biochemical, coupled enzyme counter-screen (AID 624351);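 further: signal is the ADP detection kit reading of free GDP without any GAP enzyme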
Details: ADP Hunter coupled enzyme counter-screen, fluorescence, no MgcRacGAP; series mostly up to 80 µM

Row | SMILES | IC50
1 | CC(=O)c1c(C)c(C)c2n1CCn1c(C)ccc1-2 | 44.7 µM (active)
2 | COc1cc(/C=N/Nc2ccc(C(=O)O)cc2)ccc1O | 36.1 µM (active)
3 | O=C(CN1CCN(C/C=C/c2ccccc2)CC1)Nc1ccccc1C(=O)NC1CC1 | inactive
4 | COc1cc2nc(=S)n3[nH]c(CCn4nc(C)cc4C)nc3c2cc1OC | 19.6 µM (active)
5 | O=C(c1cccc(F)c1)N1CCN(C2CCCCC2)CC1 | inactive
6 | COc1ccc(CN2CCN(C(=O)CC(C)C)CC2)cc1OC | inactive
7 | COC(=O)c1cc(NCc2c(F)cccc2Cl)ccc1N1CCOCC1 | inactive
8 | COc1cc(OC)c(Cl)cc1N | 43.9 µM (active)
9 | CC(C)C(=O)Nc1ccc(Nc2ccccc2)cc1 | 52.3 µM (active)
10 | C#CCOCCOCCOCCNc1nc(N2CCN(C(=O)[C@H](CCCCN)n3cc([C@@H](N)CC(C)C)nn3)CC2)nc(N2CCN(C(=O)[C@H](CCCCN)n3cc([C@@H](N)CC(C)C)nn3)CC2)n1 | inactive
11 | COc1cc(CN2CCN(C(=O)c3cccc4ccccc34)CC2)cc(OC)c1OC | inactive
12 | CC1CCCC(N2CCN(C(=O)c3ccc([N+](=O)[O-])cc3)CC2)C1 (configuration not stated) | inactive
13 | CN=c1scc(C)n1/N=C/c1ccc(O)cc1O | 10.1 µM (active)
14 | Cc1c(N(C)C)nc2ccccc2c1N | inactive
15 | Cc1cccc(NC(=O)CCC(=O)N/N=C/c2ccc(O)cc2O)c1 | 72.4 µM (active)
16 | Cc1ccc(/C=N/n2c(-c3cccnc3)n[nH]c2=S)s1 | 43.8 µM (active)
17 | Cc1ccc(-c2n[nH]c(=S)n2/N=C/c2ccc(C(=O)O)cc2)cc1 | 69.7 µM (active)
18 | Cc1c(O)ccc(NC(=O)/C=C/c2ccccc2)c1C | 37.7 µM (active)
19 | CCOc1ccc(C(=O)NC(=S)Nc2ccc(N3CCCCC3)cc2)cc1[N+](=O)[O-] | inactive
20 | COc1cc(C(C)=NNC(=O)c2ccncc2)ccc1O | 36.8 µM (active)
21 | COc1cc(/C=C2\SC(=S)N(NC(=O)c3cccc(O)c3)C2=O)ccc1O | 67.5 µM (active)
22 | COc1ccc(C(=O)N2CCN(CCCc3ccccc3)CC2)cc1OC | inactive

Row | SMILES | IC50
23 | CCOc1cc(/C=N/NC(=O)C(=O)N2CCCC2)ccc1O | 60.6 µM (active)
24 | Oc1ccc(/C=N/Nc2cc(N3CCOCC3)nc(N3CCOCC3)n2)cc1 | 49.2 µM (active)
25 | Cc1nc(Nc2ccc(O)cc2)c2c3c(sc2n1)CCCC3 | 27.9 µM (active)
26 | CCN(Cc1ccccc1)C(c1ccc(C)cc1)c1nnnn1C(C)(C)CC (configuration not stated) | inactive
27 | Nc1ccc(N2CCCCC2)c(Cl)c1 | 37.9 µM (active)
28 | CN(CCCCCCN(C)Cc1ccccc1O)Cc1ccccc1O | inactive
29 | Nc1ccc(C(=O)c2ccc3c(c2)OCCO3)cc1N | 24.2 µM (active)
30 | CCOC(=O)C1CCN(Cc2ccc(-c3ccccc3)cc2)CC1 | inactive
31 | O=C(/C=C/c1ccc(O)c(O)c1)OC(Cc1ccc(O)c(O)c1)C(=O)O (configuration not stated) | 44.1 µM (active)
32 | COCCCn1c(=S)[nH]c2sc3c(c2c1=O)CCCC3 | 30.9 µM (active)
33 | CC(=O)N1CCN(c2ccc(NCc3ccccc3)cc2)CC1 | 8.44 µM (active)
34 | CCOc1ccc2nc(NC(=O)CS(=O)(=O)c3ccccc3)sc2c1 | inactive
35 | O=C(Nc1nc(-c2ccncc2)cs1)C1COc2ccccc2O1 (configuration not stated) | inactive
36 | CC1(C)CNc2cc(N)ccc2S1 | 26.6 µM (active)
37 | CN(C)c1ccc(Sc2ccc3nc(N)nc(N)c3c2)cc1 | 53.7 µM (active)
38 | O=C(CN1CCc2ccccc2C1)Nc1ccccc1C(F)(F)F | inactive
39 | O=C1CSC(=S)N1Nc1ccccc1 | 68 µM (active)
40 | O=C(COc1cccc2cccnc12)N/N=C/c1ccc(O)cc1 | 80 µM (active)
41 | COc1ccc(OC(=O)c2cc(S(=O)(=O)N3CCCC3)ccc2Cl)cc1 | inactive
42 | CCN(CC)CC(=O)NN(Cc1ccccc1)c1ccccc1 | inactive
43 | Oc1ccc(NCc2ccccc2OCc2ccccc2F)cc1 | inactive
44 | Cc1c(NC(=O)CNCc2ccc3c(c2)OCO3)c(=O)n(-c2ccccc2)n1C | inactive

Row | SMILES | IC50
45 | Cc1ccc(NC(=O)CCC(=O)N/N=C/c2ccc(O)cc2O)cc1 | 61.8 µM (active)
46 | COCCn1c(=S)[nH]c2sc3c(c2c1=O)CCCC3 | 34.3 µM (active)
47 | CN1CCc2c1nc1ccccc1c2NC(=O)CN1CCCC1 | inactive
48 | CCC(C)N1CCN(C(=O)c2cccs2)CC1 (configuration not stated) | inactive
49 | S=c1[nH]nc(-c2cccnc2)n1/N=C/c1cccs1 | 42.7 µM (active)
50 | CN1CCC(N(C)CC(=O)Nc2ccc3c(c2)OC(F)(F)O3)CC1 | inactive
51 | COc1ccc(NCC(O)Cn2c(C)c(C)c3ccccc32)cc1 (configuration not stated) | 66.8 µM (active)
52 | CCOC(=O)C1CCCN(C2=NC(=O)/C(=C/c3ccc(O)c(OC)c3)S2)C1 (configuration not stated) | 22.8 µM (active)
53 | Cc1ccc(CN2CCN(C(=O)CC(C)C)CC2)cc1 | inactive
54 | Cc1cccc(N2CCC(N=CN(C)C)=N2)c1 | 27.8 µM (active)
55 | Clc1cc(Cl)c(OCCCCn2cncn2)c(Cl)c1 | inactive
56 | CSC1=NN(c2ccccc2)CN(c2ccccc2)N1C | 72.1 µM (active)
57 | CC1=C(C)CS(=O)N(S(=O)(=O)c2ccc(Cl)cc2)C1 (configuration not stated) | inactive
58 | Cc1ccc(N2C(S)=C(C#N)C(=O)NC23CCCCC3)cc1 | inactive
59 | CN(C)CCCn1c(SCc2ccc(Cl)cc2)nnc1-c1ccncc1 | inactive
60 | CCOc1cc(/C=C2\N=C3CCCCCN3C2=O)ccc1O | 55.8 µM (active)
61 | Oc1ccccc1C=NC1=NN(c2cccc(C(F)(F)F)c2)CC1 | 16.9 µM (active)
62 | Cc1cc(Cl)c(OCCOCCN2CCN(C)CC2)c(Br)c1 | inactive
63 | CCn1c2ccccc2c2cc(NC(=O)CNC)ccc21 | inactive
64 | CCS(=O)(=O)C1=NN2C(=N)/C(=C\c3ccc(SCc4ccco4)o3)C(=O)N=C2S1 | inactive
65 | OC1CCN(C(=S)Nc2ccc(Nc3ccccc3)cc2)CC1 | 36.5 µM (active)
66 | Cc1ccc2oc(=O)c(/C=C(\O)c3ccccc3)nc2c1 | 59.2 µM (active)

Row | SMILES | IC50
67 | O=C(COc1ccccc1[N+](=O)[O-])N/N=C/c1ccc(O)cc1 | 70.9 µM (active)
68 | O=C(O)c1ccc(S(=O)(=O)c2ccc3c(c2)C(=O)N(NC(=O)c2cccnc2)C3=O)cc1 | inactive
69 | COc1cc(CNCCNC(=O)c2nonc2N)ccc1OCc1ccc(Cl)cc1 | inactive
70 | CC(=O)Nc1ccc(OC(=O)Cc2ccc(Cl)cc2)cc1 | inactive
71 | O=C(Cc1coc2cc(O)ccc12)N1CCN(S(=O)(=O)c2ccc(Br)cc2)CC1 | 21.6 µM (active)
72 | COC(=O)c1ccc(CNC(=O)COC(=O)/C=C/c2ccc(O)c(OC)c2)cc1 | 31 µM (active)
73 | O=C(/C=C/c1ccc(O)c(O)c1)NC(=O)c1ccccc1O | 21.9 µM (active)
74 | COc1ccc(Br)cc1CN(C)CC(=O)NCCc1ccccc1 | inactive
75 | COc1ccccc1N1CCN(CCCOc2ccc(F)cc2)CC1 | inactive
76 | O=C(NC(=S)Nc1cccc2c(O)cccc12)c1ccco1 | 42.5 µM (active)
77 | Cc1cc(Br)cc(C=Nc2ccc(N3CCOCC3)cc2)c1O | 14.7 µM (active)
78 | O=C1/C(=C\c2ccco2)CCC/C1=C\c1ccco1 | inactive
79 | COc1ccc(CN(C)CC(=O)Nc2ccc(Cl)cc2C(F)(F)F)c(OC)c1 | inactive
80 | Cc1nc2ncccn2c1-c1csc(Nc2ccc(O)cc2)n1 | 11.1 µM (active)
81 | CCN(Cc1ccncc1)Cc1ccc(OC)cc1OC | inactive
82 | N=C1/C(=C\c2ccc(Br)o2)C(=O)N=C2SC(CC(=O)N3CCCCC3)=NN12 | inactive
83 | O=C(O)c1ccccc1NS(=O)(=O)c1ccc(N/N=C/c2ccc(O)c(O)c2)c([N+](=O)[O-])c1 | 69.8 µM (active)
84 | COc1ccc(NC(=O)NS(=O)(=O)c2ccc(C)cc2)cc1OC | 25.5 µM (active)
85 | CC(C)COc1ccc(N)cc1OCC(C)C | 46.2 µM (active)
86 | O=C(CNCc1ccccn1)N1CCc2ccccc2C1 | inactive
87 | O=C(CN1CCN(C2CCCCC2)CC1)Nc1ccccc1-c1ccccc1 | inactive
88 | CCN(CC)Cc1cc(Nc2c3ccccc3nc3c4ccccc4n(C)c23)cc(CN(CC)CC)c1O | 20.9 µM (active)

Row | SMILES | IC50
89 | C=CCn1c(SCC(C)=O)nnc1-c1cc(-c2ccccc2)sc1N | 50.1 µM (active)
90 | CCCCN(C)C(=O)C1CCN(Cc2ccc(OCc3ccccc3)cc2)CC1 | inactive
91 | COc1cc(/C=N/NC(=O)c2ccc(-n3cccc3)cc2)ccc1O | 22.3 µM (active)
92 | Cc1cc(-c2n[nH]c(=S)n2/N=C/c2sccc2C)n[nH]1 | 62.4 µM (active)
93 | O=C1N/C(=C\c2ccc(O)cc2)C(O)=C1C=NCc1ccccc1 | 16 µM (active)
94 | O=C(c1cc(C2CC2)nn1-c1ccccc1)N1CCN(c2ccc(O)cc2)CC1 | 42.2 µM (active)
95 | O=C(CSc1ccc2ccccc2n1)N/N=C/c1ccc(O)cc1 | 73.6 µM (active)
96 | COc1cc(CN2CCC(C(=O)N3CCCC(C)C3)CC2)cc(Br)c1O (configuration not stated) | inactive
97 | Cc1ccc(/C=C/C(=O)Nc2ccc([N+](=O)[O-])c(NC(=O)/C=C/c3ccc(C)o3)c2)o1 | inactive
98 | C/C(CC(=O)Nc1ccc(N(C)C)cc1)=N\NC(=O)c1ccc(F)cc1 | 46.5 µM (active)
99 | O=C1CCCC(O)=C1C=Nc1ccc(O)cc1 | 18.6 µM (active)
100 | COc1cc(/C=C2\SC(=Nc3ccc(Cl)c(C(=O)O)c3)NC2=O)c(Br)c(Br)c1O | 37.5 µM (active)
101 | C=CCN1C(=O)CSC1=Nc1ccc(O)cc1 | 28.9 µM (active)
102 | CCCCNc1nc(=S)[nH]c2cc(OC)c(OC)cc12 | 68.9 µM (active)
103 | CCN(CC)c1ccc(/C=N/N2CCN(Cc3ccccc3)CC2)cc1 | 75.1 µM (active)
104 | O=c1oc2ccccc2cc1-c1csc(Nc2ccc(O)cc2)n1 | 58 µM (active)
105 | O=C1C(SCCO)=C(SCCO)C(=O)c2ccccc21 | inactive
106 | COc1ccc(C2NC(=O)C(C#N)=C(S)N2c2ccc(C)cc2)cc1OC (configuration not stated) | inactive
107 | O=C(O)c1ccc2nc(-c3ccco3)c(-c3ccco3)nc2c1 | inactive

Reference: PubChem BioAssay AID624351 (Southern Research Specialized Biocontainment Screening …, 2012)
